Assays:
Assay in all cases: protein binding microarray; high values mean tight binding
Settings in all cases: dsDNA, one strand shown
RELARELA (p65 homodimer) = RELARELA (p65 homodimer) (Homo sapiens, UniProt Q04206 1-307)
p50p50 homodimer = p50p50 homodimer (Homo sapiens, UniProt P19838 7-356)
p52p52 homodimer = target: T1, p52p52 homodimer (Homo sapiens, UniProt Q00653 4-332)
T1 sequence: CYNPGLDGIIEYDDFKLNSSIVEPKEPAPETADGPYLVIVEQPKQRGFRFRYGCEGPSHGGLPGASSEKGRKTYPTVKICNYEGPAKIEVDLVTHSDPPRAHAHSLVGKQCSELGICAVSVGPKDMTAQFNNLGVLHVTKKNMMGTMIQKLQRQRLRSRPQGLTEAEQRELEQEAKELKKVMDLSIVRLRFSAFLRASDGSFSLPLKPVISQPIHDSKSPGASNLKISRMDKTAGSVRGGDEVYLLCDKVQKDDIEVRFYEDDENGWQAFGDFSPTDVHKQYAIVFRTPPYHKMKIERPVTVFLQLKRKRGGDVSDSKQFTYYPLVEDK

[1] = target: RELA (p65) subunit of heterodimer;p50 subunit (Homo sapiens;Homo sapiens, UniProt Q04206;P19838 1-307;7-356)
RELA (p65) subunit of heterodimer;p50 subunit, sequence (Q04206 1-307, chain 1 of 2): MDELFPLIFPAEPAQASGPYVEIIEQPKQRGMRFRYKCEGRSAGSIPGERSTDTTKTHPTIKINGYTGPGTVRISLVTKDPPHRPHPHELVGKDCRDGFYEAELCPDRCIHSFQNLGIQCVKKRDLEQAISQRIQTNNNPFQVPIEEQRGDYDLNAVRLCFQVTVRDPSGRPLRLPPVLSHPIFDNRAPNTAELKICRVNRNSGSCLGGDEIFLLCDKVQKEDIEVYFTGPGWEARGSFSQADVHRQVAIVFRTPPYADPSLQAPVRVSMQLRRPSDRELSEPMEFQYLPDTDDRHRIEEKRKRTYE
RELA (p65) subunit of heterodimer;p50 subunit, sequence (P19838 7-356, chain 2 of 2): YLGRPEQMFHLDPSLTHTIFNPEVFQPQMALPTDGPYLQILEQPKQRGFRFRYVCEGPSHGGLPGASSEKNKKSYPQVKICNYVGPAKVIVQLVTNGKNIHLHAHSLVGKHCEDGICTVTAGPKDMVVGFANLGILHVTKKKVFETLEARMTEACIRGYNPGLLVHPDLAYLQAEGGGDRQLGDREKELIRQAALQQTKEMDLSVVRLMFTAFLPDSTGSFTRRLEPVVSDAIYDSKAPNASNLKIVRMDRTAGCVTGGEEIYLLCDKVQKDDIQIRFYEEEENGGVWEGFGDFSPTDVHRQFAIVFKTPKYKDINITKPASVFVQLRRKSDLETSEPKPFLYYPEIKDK

[2] = target: RELA (p65) subunit of heterodimer;p52 subunit (Homo sapiens;Homo sapiens, UniProt Q04206;Q00653 1-307;4-332)
RELB subunit;p50 subunit = RELB subunit;p50 subunit (Homo sapiens;Homo sapiens, UniProt Q01201;P19838 120-401;7-356)
RELB subunit;p52 subunit = target: T2, RELB subunit;p52 subunit (Homo sapiens;Homo sapiens, UniProt Q01201;Q00653 120-401;4-332)
T2 sequence 1: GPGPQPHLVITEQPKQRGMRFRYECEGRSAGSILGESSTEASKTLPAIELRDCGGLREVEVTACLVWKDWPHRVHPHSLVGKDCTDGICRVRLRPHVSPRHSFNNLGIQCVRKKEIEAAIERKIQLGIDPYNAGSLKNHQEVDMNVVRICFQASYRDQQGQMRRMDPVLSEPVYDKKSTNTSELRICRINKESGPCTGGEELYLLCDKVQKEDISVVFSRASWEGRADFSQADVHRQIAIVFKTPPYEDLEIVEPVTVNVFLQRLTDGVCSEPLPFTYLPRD
T2 sequence 2: T1 sequence

[3] = target: C-Rel subunit;p50 subunit (Homo sapiens;Homo sapiens, UniProt Q04864;P19838 1-285;7-356)
[4] = target: T3, C-Rel subunit;p52 subunit (Homo sapiens;Homo sapiens, UniProt Q04864;Q00653 1-285;4-332)
T3 sequence 1: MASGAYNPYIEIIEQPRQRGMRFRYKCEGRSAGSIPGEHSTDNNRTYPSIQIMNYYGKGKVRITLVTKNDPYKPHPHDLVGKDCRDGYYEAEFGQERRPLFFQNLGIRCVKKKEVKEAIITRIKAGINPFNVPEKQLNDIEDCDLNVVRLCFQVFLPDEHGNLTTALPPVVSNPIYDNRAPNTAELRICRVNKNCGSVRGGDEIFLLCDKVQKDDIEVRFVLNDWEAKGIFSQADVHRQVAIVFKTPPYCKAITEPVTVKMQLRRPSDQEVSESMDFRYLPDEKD
T3 sequence 2: T1 sequence

p50p50 homodimer, sequence (P19838 7-356): as the sequence (P19838 7-356, chain 2 of 2) above
RELARELA (p65 homodimer), sequence (Q04206 1-307): as the sequence (Q04206 1-307, chain 1 of 2) above

Sequence	binding signal (RELARELA (p65 homodimer)) [z-score]	binding signal (p50p50 homodimer) [z-score]	binding signal (p52p52 homodimer) [z-score]	binding signal [1] [z-score]	binding signal [2] [z-score]	binding signal (RELB subunit;p50 subunit) [z-score]	binding signal (RELB subunit;p52 subunit) [z-score]	binding signal [3] [z-score]	binding signal [4] [z-score]
AGGAGGTCCCC	0.488	0.454	0.466	0.767	0.75	0.631	0.644	0.617	0.715
AGGTAGGCCCT	-0.932	-0.756	-0.535	-0.978	-0.63	-0.647	-0.561	-1.13	-0.598
CAATTACCCCT	0.378	1.06	0.863	0.727	1.01	0.941	1.38	0.652	0.899
AAAGTCTCCCC	0.367	0.818	0.559	0.733	0.654	0.78	0.879	0.882	0.388
CAAAAGACCCT	-0.503	0.305	-0.0206	0	0.196	-0.111	-0.0281	-0.615	0.0358
GGGAGTGTCCT	0.931	-0.152	0.385	0.0362	0.309	-0.212	0.00999	-0.0276	0.382
GGAGTGGCCCT	-0.154	-1.1	-0.562	-0.155	-0.329	-0.631	-0.334	-0.305	-0.0519
GGGATAGTCCC	2.07	0.707	2.94	1.82	2.15	1.87	1.6	1.32	1.96
AGATTACTCCT	-0.0935	-1.24	-0.548	-0.691	-0.875	-1.01	-0.843	-1.01	-0.848
GGGGAATTCCC	4.86	2.07	3.41	3.6	3.73	3.87	3.85	3.14	4.19
GGAAACTCCCC	3.23	1.08	2.01	2.39	2.23	1.32	2.1	2.15	2.63
CGGTGCCTCCT	-0.441	-0.702	-0.485	-0.873	-0.611	-0.763	-0.769	-1.19	-0.785
AGAAAAGCCCC	1.13	0.938	2.07	1.57	1.76	1.77	1.57	0.96	1.65
GGATAAATCCC	0.859	0.48	0.567	0.64	0.582	0.489	0.482	0.867	0.396
GAGAAACCCCC	1.35	1.41	2.15	2.14	2	1.98	2.04	1.45	2.14
AGGTGTCCCCC	0.286	1.17	0.966	1.2	1.19	1.21	1.46	1.14	1.02
CGAAAGATCCC	0.0219	-0.089	-0.151	-0.0254	-0.0507	0.0265	-0.282	-0.258	-0.147
CGATTGACCCC	-0.827	-0.753	-0.367	-0.579	-0.288	-0.398	-0.411	-0.541	-0.184
GAAAGCTCCCC	-0.0663	0.67	0.244	0.536	0.231	0.445	0.294	0.317	0.189
CAAGGTACCCT	-0.567	-0.267	-0.0886	-0.499	-0.317	-0.0446	-0.391	-0.833	-0.57

Sequence	binding signal (RELARELA (p65 homodimer)) [z-score]	binding signal (p50p50 homodimer) [z-score]	binding signal (p52p52 homodimer) [z-score]	binding signal [1] [z-score]	binding signal [2] [z-score]	binding signal (RELB subunit;p50 subunit) [z-score]	binding signal (RELB subunit;p52 subunit) [z-score]	binding signal [3] [z-score]	binding signal [4] [z-score]
GGGTGGGCCCT	0.392	-0.139	-0.133	-0.0704	-0.184	-0.392	-0.318	-0.304	0.357
AAATACGCCCT	0.0178	-0.886	-0.502	-0.594	-0.758	-1.09	-0.751	-0.684	-0.592
GGAGGATCCCC	0.374	1.03	1.19	1.54	1.22	1.27	0.916	1.15	0.899
CAATGTTCCCT	0.185	0.396	0.137	-0.019	-0.0733	0.0726	0.0791	0.0457	-0.175
CGGTACTCCCT	0.445	0.837	0.708	0.515	0.425	0.724	0.415	0.323	0.382
CAATACGCCCC	0.0573	0.196	0.145	0.039	0.0537	0.204	0.503	0.297	0.13
GAGTTTCTCCT	-0.323	-1.49	-0.546	-0.596	-0.78	-0.911	-0.855	-0.907	-0.692
GAAATAGTCCC	0.835	1.16	1.31	1.16	0.964	1.38	0.953	0.838	0.853
AGAGGAGCCCC	-0.573	0.291	0.0479	-0.113	-0.0242	0.0681	0.0342	-0.0137	-0.225
AGAGATGCCCT	-0.748	-1.63	-0.655	-0.706	-0.889	-1.04	-0.94	-0.882	-0.704
CAAAGTACCCC	0.144	0.83	0.509	0.648	0.795	1.07	1.19	0.721	0.588
AAGTTAGTCCT	-0.0878	-1.56	-0.552	-1.02	-0.842	-1.03	-0.752	-1	-0.837
GAGGTGGTCCT	-0.284	-0.198	-0.03	-0.746	-0.496	-0.46	-0.352	-1.08	-0.521
GAATAACTCCT	-0.147	-1.37	-0.713	-0.733	-0.946	-0.919	-0.853	-0.82	-0.791
AAGATCTCCCT	0.0704	1.15	0.499	0.913	0.528	1.16	1.02	0.475	0.202
CGGAAAACCCC	3.69	1.19	2.57	2.32	2.28	1.23	2.18	2.07	3.23
GGAGGGATCCT	-0.405	-1.1	-0.254	-0.619	-0.58	-0.707	-0.517	-1.01	-0.454
AAATTGCTCCT	-0.35	-1.61	-0.602	-0.644	-0.813	-0.967	-0.7	-1.33	-0.903
GAAATGACCCT	-0.43	-0.328	-0.304	-0.247	-0.11	-0.287	-0.38	-0.632	-0.223
CAAAGGGTCCC	-0.377	-0.186	-0.0557	-0.357	-0.288	0.0439	-0.0611	-0.397	-0.359

Sequence	binding signal (RELARELA (p65 homodimer)) [z-score]	binding signal (p50p50 homodimer) [z-score]	binding signal (p52p52 homodimer) [z-score]	binding signal [1] [z-score]	binding signal [2] [z-score]	binding signal (RELB subunit;p50 subunit) [z-score]	binding signal (RELB subunit;p52 subunit) [z-score]	binding signal [3] [z-score]	binding signal [4] [z-score]
CGGTGTCTCCC	-0.108	-0.00286	0.283	0.0635	0.211	-0.121	0.143	-0.0512	0.354
AGAAGGGTCCC	-0.591	-0.215	0.0384	-0.173	-0.123	-0.00663	-0.0866	-0.405	-0.315
AGAGGCGTCCC	-0.0545	-0.0189	0.07	-0.193	-0.01	0.139	0.267	-0.234	-0.17
GAAAGTTCCCT	0.999	1.15	1.11	1.12	1.03	0.985	0.987	0.705	0.73
CAGAAAATCCC	1.82	0.978	1.18	0.992	1.13	0.966	1.04	0.902	1.19
CGATTGTCCCT	0.353	1.16	1.18	0.871	0.943	1.29	1.27	0.77	0.66
GAAGTTGTCCT	-0.136	-1.05	-0.601	-0.859	-0.716	-0.826	-0.62	-0.931	-0.642
AGGAGCGCCCC	-0.227	-0.229	0.018	0.186	0.348	-0.0805	0.162	0.0948	0.277
GAGTTGCCCCC	0.487	1.04	0.557	1.06	0.811	0.918	0.947	1.16	0.676
GAAGTGGCCCC	-1.02	-0.225	-0.401	-0.503	-0.265	-0.183	-0.112	-0.347	-0.316
GGAATACTCCC	0.714	0.226	-0.025	0.507	0.124	0.0318	-0.125	0.28	0.199
GAGATGATCCT	-0.876	-1.5	-0.697	-0.978	-1.06	-1.27	-1.16	-1.84	-1.11
AGGTAAACCCC	1.17	0.722	2.16	1.25	1.68	0.79	1.51	0.88	2.02
AGATGCGCCCT	-0.621	-1.13	-0.603	-0.768	-0.721	-1.01	-0.804	-1.47	-0.758
AGAAGTCCCCC	0.863	1.4	1.58	1.97	1.75	2.05	2.01	1.53	1.63
CAGAGCTCCCC	-0.432	-0.0564	-0.163	0.0392	-0.211	0.161	-0.0377	0.0629	-0.215
AAAGTGATCCT	-0.833	-1.79	-0.692	-1.3	-1.06	-1.27	-0.978	-1.55	-0.986
CAGTTTGCCCC	1.6	0.492	0.189	1.17	0.571	0.532	0.563	1.5	0.899
AGGTGCGTCCT	-0.881	-0.757	-0.281	-0.82	-0.633	-0.695	-0.608	-1.1	-0.46
GGGGGGCCCCT	0.434	0.995	1.67	1.67	1.86	1.23	1.45	1.22	1.71

Reference: PMC3218832
